# Reference: PMC7862700, “An all-to-all approach to the identification of sequence-specific readers for epigenetic DNA modifications on cytosine”
# Experiments:
# Test in all cases: DAPPL (digital affinity profiling via proximity ligation, sequencing); 10 mM Tris-HCl pH 7.5, 50 mM NaCl, 1 mM DTT, 4% glycerol, room temperature, 30 min; GST-TFs on glutathione beads, 16-mer random dsDNA library, 0.1% formaldehyde crosslink after washing; high values mean tight binding
# Conditions in all cases: protein: recombinant; tags: N-terminal GST; dsDNA, one strand shown
# ELF3 = biological target: T1, ELF3 (Homo sapiens, UniProt P78545 1-371)
# T1 sequence: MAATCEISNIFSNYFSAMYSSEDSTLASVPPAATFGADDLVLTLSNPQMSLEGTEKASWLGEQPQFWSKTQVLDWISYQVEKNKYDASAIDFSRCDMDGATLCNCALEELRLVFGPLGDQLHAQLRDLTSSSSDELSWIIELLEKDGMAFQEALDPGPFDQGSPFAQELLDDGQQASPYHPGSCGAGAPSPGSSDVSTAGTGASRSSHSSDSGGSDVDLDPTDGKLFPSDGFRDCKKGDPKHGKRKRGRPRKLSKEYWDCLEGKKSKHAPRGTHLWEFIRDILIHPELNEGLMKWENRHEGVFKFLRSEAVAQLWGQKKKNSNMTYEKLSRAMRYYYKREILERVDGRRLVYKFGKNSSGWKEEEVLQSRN
# How it was run: (§1)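 Human transcription factors fused to GST were expressed in yeast, captured on glutathione beads, given DNA barcodes and pooled with a GST-only negative control. Pools were incubated with 200 nmole of a 16-mer random double-stranded DNA library in Tris/NaCl/DTT/glycerol buffer at room temperature for 30 min. They were then washed, crosslinked with 0.1% formaldehyde, proximity-ligated (BsaI/T4 ligase, 1 h, 37 °C), PCR-amplified and sequenced on an Illumina NextSeq500. Binding signal is each 6-mer's read frequency for a factor divided by its frequency for the GST control.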
# ETV3L = biological target: T2, ETV3L (Homo sapiens, UniProt Q6ZN32 1-361)
# T2 sequence: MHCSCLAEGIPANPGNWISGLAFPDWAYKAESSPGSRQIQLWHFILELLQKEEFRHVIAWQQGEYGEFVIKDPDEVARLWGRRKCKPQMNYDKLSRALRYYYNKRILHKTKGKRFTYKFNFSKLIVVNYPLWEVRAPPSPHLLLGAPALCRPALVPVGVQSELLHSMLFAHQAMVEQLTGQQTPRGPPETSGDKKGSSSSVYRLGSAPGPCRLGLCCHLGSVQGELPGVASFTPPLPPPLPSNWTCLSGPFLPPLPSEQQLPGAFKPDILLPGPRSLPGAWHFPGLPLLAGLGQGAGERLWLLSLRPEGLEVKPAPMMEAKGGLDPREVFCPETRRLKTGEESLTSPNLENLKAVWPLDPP
# How it was run: as §1
# CRX = CRX (Homo sapiens, UniProt O43186 1-299)
# How it was run: as §1
# ELK3 = biological target: T3, ELK3 (Homo sapiens, UniProt P41970 1-407)
# T3 sequence: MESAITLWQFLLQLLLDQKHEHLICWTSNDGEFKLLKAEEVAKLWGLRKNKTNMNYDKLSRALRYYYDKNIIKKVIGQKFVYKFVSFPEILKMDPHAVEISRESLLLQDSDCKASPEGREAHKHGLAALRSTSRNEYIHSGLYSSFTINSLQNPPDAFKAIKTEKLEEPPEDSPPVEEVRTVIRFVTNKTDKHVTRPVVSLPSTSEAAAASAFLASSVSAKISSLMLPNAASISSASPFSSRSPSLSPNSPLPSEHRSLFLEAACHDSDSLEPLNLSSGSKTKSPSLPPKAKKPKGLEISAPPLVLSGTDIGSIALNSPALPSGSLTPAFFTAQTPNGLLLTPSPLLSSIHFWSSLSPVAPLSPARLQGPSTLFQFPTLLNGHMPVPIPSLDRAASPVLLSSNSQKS
# How it was run: as §1
# SPI1 = SPI1 (Homo sapiens, UniProt P17947 1-270)
# How it was run: as §1
# ERF = biological target: T4, ERF (Homo sapiens, UniProt P50548 1-548)
# T4 sequence: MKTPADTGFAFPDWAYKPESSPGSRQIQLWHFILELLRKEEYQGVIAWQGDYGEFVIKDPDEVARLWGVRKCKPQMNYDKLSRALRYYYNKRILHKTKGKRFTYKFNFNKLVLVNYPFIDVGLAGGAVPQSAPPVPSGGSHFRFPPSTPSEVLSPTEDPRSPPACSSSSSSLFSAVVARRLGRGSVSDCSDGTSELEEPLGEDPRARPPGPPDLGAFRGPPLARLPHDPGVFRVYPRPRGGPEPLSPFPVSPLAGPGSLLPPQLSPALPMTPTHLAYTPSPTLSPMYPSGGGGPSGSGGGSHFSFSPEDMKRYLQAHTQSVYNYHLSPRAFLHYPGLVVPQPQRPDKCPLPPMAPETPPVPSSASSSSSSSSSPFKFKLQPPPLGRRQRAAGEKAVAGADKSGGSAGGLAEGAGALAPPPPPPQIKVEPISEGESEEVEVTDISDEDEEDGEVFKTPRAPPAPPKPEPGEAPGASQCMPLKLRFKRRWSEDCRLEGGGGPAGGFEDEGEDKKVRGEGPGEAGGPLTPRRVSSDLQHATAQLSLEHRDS
# How it was run: as §1
# ELF5 = biological target: T5, ELF5 (Homo sapiens, UniProt Q9UKW6-2 1-255)
# T5 sequence: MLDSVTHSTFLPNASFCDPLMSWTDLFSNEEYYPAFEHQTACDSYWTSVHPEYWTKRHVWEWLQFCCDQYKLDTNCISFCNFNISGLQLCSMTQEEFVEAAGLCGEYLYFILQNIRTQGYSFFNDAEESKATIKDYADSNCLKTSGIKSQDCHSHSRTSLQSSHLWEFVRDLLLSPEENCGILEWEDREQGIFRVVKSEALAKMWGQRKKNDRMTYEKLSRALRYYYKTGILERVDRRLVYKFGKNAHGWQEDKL
# How it was run: as §1
# SPDEF = biological target: T6, SPDEF (Homo sapiens, UniProt O95238 1-335)
# T6 sequence: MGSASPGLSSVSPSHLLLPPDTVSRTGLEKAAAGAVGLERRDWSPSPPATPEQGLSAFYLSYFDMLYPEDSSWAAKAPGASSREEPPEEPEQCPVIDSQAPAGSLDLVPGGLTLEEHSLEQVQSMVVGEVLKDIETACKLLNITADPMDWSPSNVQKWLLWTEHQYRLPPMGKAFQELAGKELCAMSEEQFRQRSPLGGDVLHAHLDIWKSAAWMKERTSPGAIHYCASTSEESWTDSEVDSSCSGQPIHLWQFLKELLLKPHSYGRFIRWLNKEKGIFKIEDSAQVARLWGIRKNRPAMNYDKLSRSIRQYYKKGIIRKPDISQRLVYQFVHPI
# How it was run: as §1
# ELF1 = ELF1 (Homo sapiens, UniProt P32519 1-619)
# How it was run: as §1
# EHF = biological target: T7, EHF (Homo sapiens, UniProt Q9NZC4 1-300)
# T7 sequence: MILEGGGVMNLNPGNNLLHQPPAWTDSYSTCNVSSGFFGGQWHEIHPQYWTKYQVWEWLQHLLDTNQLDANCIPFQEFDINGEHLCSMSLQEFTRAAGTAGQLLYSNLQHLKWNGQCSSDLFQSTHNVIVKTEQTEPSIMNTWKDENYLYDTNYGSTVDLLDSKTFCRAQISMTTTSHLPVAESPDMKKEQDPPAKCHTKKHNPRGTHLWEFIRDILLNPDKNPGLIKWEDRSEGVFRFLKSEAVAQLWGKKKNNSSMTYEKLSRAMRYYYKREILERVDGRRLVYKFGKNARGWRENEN
# How it was run: as §1
# FEV = biological target: T8, FEV (Homo sapiens, UniProt Q99581 1-238)
# T8 sequence: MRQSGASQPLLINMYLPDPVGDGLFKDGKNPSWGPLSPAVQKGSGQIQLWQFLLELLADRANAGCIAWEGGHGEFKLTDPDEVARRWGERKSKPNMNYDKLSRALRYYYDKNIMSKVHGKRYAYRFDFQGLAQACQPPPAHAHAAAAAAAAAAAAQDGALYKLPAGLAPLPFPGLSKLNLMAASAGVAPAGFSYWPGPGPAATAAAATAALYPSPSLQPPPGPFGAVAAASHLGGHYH
# How it was run: as §1
# ETV6 = ETV6 (Homo sapiens, UniProt P41212 1-452)
# How it was run: as §1
# Chain of CRX (O43186 whole entry): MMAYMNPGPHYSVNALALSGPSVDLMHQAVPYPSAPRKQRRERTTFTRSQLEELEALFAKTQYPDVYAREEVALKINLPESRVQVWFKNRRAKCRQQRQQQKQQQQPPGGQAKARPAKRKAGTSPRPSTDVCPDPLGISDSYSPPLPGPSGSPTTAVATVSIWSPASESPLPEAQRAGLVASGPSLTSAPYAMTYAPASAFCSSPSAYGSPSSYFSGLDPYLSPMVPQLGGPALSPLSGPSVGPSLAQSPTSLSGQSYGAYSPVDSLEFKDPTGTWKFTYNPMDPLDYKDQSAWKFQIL
# Chain of ELF1 (P32519 whole entry): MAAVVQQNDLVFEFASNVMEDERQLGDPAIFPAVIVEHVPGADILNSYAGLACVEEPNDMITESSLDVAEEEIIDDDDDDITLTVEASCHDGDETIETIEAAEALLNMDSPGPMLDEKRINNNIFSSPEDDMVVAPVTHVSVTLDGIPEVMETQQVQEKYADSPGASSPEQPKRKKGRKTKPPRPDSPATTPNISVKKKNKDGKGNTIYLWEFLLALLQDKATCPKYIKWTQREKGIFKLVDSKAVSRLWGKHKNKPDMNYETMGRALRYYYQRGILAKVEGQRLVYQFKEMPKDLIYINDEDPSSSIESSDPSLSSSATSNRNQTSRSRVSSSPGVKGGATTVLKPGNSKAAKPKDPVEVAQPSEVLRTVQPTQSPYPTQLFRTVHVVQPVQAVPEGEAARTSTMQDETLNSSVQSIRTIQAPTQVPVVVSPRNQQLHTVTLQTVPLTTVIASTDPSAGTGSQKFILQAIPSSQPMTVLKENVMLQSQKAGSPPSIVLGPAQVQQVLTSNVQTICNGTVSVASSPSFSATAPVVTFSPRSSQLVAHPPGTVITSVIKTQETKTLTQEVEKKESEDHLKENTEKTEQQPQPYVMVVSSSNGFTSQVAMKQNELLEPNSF
# Chain of ETV6 (P41212 whole entry): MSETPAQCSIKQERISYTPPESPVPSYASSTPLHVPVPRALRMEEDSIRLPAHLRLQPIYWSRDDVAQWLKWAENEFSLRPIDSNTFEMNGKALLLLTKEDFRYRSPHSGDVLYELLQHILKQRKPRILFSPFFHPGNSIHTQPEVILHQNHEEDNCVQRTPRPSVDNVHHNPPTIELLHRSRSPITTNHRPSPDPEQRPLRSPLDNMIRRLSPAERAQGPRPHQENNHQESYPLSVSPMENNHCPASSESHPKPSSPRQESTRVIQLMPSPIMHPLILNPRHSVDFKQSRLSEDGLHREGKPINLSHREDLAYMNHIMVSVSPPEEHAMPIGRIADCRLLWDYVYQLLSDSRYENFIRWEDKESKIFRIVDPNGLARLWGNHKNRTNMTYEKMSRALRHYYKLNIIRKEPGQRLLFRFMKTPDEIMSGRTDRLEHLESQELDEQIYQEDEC
sequence,measurement,setting,value
TGACAG,binding signal,ELF3,"1.09 fold enrichment (6-mer frequency, TF over GST control)"
same,binding signal,ETV3L,"1 fold enrichment (6-mer frequency, TF over GST control)"
GCATAA,binding signal,CRX,"1.15 fold enrichment (6-mer frequency, TF over GST control)"
GATCAG,binding signal,CRX,"1.08 fold enrichment (6-mer frequency, TF over GST control)"
TAGAGG,binding signal,CRX,"1.02 fold enrichment (6-mer frequency, TF over GST control)"
GATTGG,binding signal,ELK3,"1.01 fold enrichment (6-mer frequency, TF over GST control)"
same,binding signal,CRX,"1.01 fold enrichment (6-mer frequency, TF over GST control)"
GTGTAA,binding signal,SPI1,"1.04 fold enrichment (6-mer frequency, TF over GST control)"
same,binding signal,ELF3,"1.11 fold enrichment (6-mer frequency, TF over GST control)"
AGTCTT,binding signal,SPI1,"1.03 fold enrichment (6-mer frequency, TF over GST control)"
same,binding signal,CRX,"1.02 fold enrichment (6-mer frequency, TF over GST control)"
same,binding signal,ERF,"1.01 fold enrichment (6-mer frequency, TF over GST control)"
same,binding signal,ELF5,"1.08 fold enrichment (6-mer frequency, TF over GST control)"
ACCGGT,binding signal,ELF3,"1.01 fold enrichment (6-mer frequency, TF over GST control)"
same,binding signal,SPDEF,"1.02 fold enrichment (6-mer frequency, TF over GST control)"
GGATTG,binding signal,CRX,"1.12 fold enrichment (6-mer frequency, TF over GST control)"
TGTCGC,binding signal,ELF1,"1.04 fold enrichment (6-mer frequency, TF over GST control)"
same,binding signal,EHF,"1.03 fold enrichment (6-mer frequency, TF over GST control)"
same,binding signal,SPI1,"1.02 fold enrichment (6-mer frequency, TF over GST control)"
same,binding signal,FEV,"1.02 fold enrichment (6-mer frequency, TF over GST control)"
same,binding signal,ELF3,"1.08 fold enrichment (6-mer frequency, TF over GST control)"
same,binding signal,ERF,"1.04 fold enrichment (6-mer frequency, TF over GST control)"
same,binding signal,ELF5,"1.04 fold enrichment (6-mer frequency, TF over GST control)"
same,binding signal,ETV6,"1.01 fold enrichment (6-mer frequency, TF over GST control)"
